According to PubChem BioAssay (NCATS):
Records with an inconclusive call do not appear. Where a call stands in place of a potency, no number is given. Activity calls are given as the source filed them. Calls follow the shape of the full dose curve.

test: Validation screen for inhibitors of Lassa infection (AID 463096); conditions: Lassa virus infection, cell-based; series mostly up to 46.1 µM
Potency is read from the fitted curve at half-maximal effect.

Row | Compound | Potency
1 | O=C1c2c(O)ccc(O)c2C(=O)c2c(NCCNCCO)ccc(NCCNCCO)c21 | 282 nM (active)
2 | CC12CC3CC(C)(C1)CC(N)(C3)C2 | inactive
3 | CC1=C(/C=C/C(C)=C/C=C/C(C)=C/C(=O)Nc2ccc(O)cc2)C(C)(C)CCC1 | inactive
4 | CC(C)NCC(O)COc1cccc2[nH]ccc12 (stereo unspecified) | inactive
5 | O=C1N=C(O)CN1/N=C/c1ccc(-c2ccc([N+](=O)[O-])cc2)o1 | inactive
6 | CC(=O)N[C@@H](CS)C(=O)O | inactive
7 | Cc1ccccc1C(OCCN(C)C)c1ccccc1 (stereo unspecified) | inactive
8 | O=C1NC(=O)C(c2ccccc2)(c2ccccc2)N1 | inactive
9 | Clc1ccc(C(c2ccccc2Cl)C(Cl)Cl)cc1 (stereo unspecified) | inactive
10 | CC(C)[N+](C)(CCOC(=O)C1c2ccccc2Oc2ccccc21)C(C)C | inactive
11 | Cc1cn([C@H]2C=C[C@@H](CO)O2)c(=O)[nH]c1=O | inactive
12 | CN1CCN(C2=Nc3ccccc3Oc3ccc(Cl)cc32)CC1 | inactive
13 | Cc1ccccc1N1C(=O)c2cc(S(N)(=O)=O)c(Cl)cc2NC1C (stereo unspecified) | inactive
14 | N=c1nc(N2CCCCC2)cc(N)n1O | inactive
15 | O=NN(CCCl)C(=O)NCCCl | inactive
16 | CC(C(=O)O)c1cccc(C(=O)c2ccccc2)c1 (stereo unspecified) | inactive

Row | Compound | Potency
17 | COc1ccc([C@@H]2Sc3ccccc3N(CCN(C)C)C(=O)[C@@H]2OC(C)=O)cc1 | 1410 nM (active)
18 | CN1CCN(C2=Nc3cc(Cl)ccc3Nc3ccccc32)CC1 | inactive
19 | CC(=O)Nc1nnc(S(N)(=O)=O)s1 | inactive
20 | Cc1[nH]c(=O)c(C#N)cc1-c1ccncc1 | inactive
21 | O=C(c1ccccc1)c1ccc2n1CCC2C(=O)O (stereo unspecified) | inactive
22 | CN(C)c1nc(N(C)C)nc(N(C)C)n1 | inactive
23 | CC1(C)NC(=O)N(c2ccc([N+](=O)[O-])c(C(F)(F)F)c2)C1=O | inactive
24 | CC(CN1c2ccccc2Sc2ccccc21)N(C)C (stereo unspecified) | inactive
25 | COCCCC/C(=N\OCCN)c1ccc(C(F)(F)F)cc1 | inactive
26 | O=C1CCc2cc(OCCCCc3nnnn3C3CCCCC3)ccc2N1 | inactive
27 | CC1=NS(=O)(=O)c2cc(Cl)ccc2N1 | inactive
28 | CCCN(CCC)CCc1cccc2c1CC(=O)N2 | inactive
29 | CC(C)(C)NC(=O)[C@H]1CC[C@H]2[C@@H]3CC[C@H]4NC(=O)C=C[C@]4(C)[C@H]3CC[C@]12C | inactive
30 | Cc1nc2n(c(=O)c1CCN1CCC(c3noc4cc(F)ccc34)CC1)CCCC2 | inactive
31 | N[C@@H]1CONC1=O | inactive
